# Shown are actives, neighbours in structure and some others; about 12% of the full set was active somewhere.
# BAZ2B block – BAZ2B (human) inhibition. Q9UIF8. AlphaScreen BAZ2B-H3K14Ac peptide displacement. Potency, µM (top dose mostly 114 µM), hits mostly inhibitors. 360,000 compounds, 4.4% hits. AID 504333; note: nearly all actives have a fitted effect of over 60% in size
#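 BAZ2B (50 nM) with biotin-H3(5-23)K14Ac peptide (50 nM) in PBS pH 7.4, 0.01% Tween-20, preformed 30 min, then compound 30 min at room temperature; top concentration 110uM. AlphaScreen streptavidin donor/nickel chelate acceptor beads (10 ug/mL final), 20 min dark, signal read.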
# JMJD2A Tudor inh – inhibitors of human JMJD2A Tudor domain. O75164. AlphaScreen JMJD2A-Tudor / H3K4me3 peptide binding. Potency, µM (doses to about 114 µM), most hits filed as inhibitors. 390,000 compounds, 4.4% hits; note: nearly all actives have a fitted effect of over 50% in size
# L3MBTL1 inh – inhibitors of human L3MBTL1; AlphaScreen L3MBTL1–H3K9me1 peptide binding; Potency, µM (titrated, usually from 57.1 µM), usual class: inhibitors; 230,000 compounds, 0.66% hits; AID 485360; note: nearly all actives have a fitted effect of over 60% in size
#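 AlphaScreen proximity signal between nickel-chelate acceptor and streptavidin donor beads (final 10 ug/mL) reports binding of 50 nM L3MBTL1 to 75 nM biotin-H3 K9me1 peptide; complex incubated with compounds 30 min at room temperature; cefsulodin titration as control.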
# HP1b binding inh – inhibitors of HP1-beta chromodomain binding to methylated histone tails; P83916; AlphaScreen HP1-beta / biotin-H3K9me3 peptide binding; Potency, µM (doses to about 114 µM), most hits filed as inhibitors; 390,000 compounds, 0.56% hits; AID 540317; note: nearly all actives have a fitted effect of over 70% in size
#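 Compound inhibition of the preformed complex between 50 nM HP1-beta and 50 nM biotinylated H3K9me3 peptide was read by AlphaScreen. Buffer was PBS pH 7.4 with 0.01% Tween-20. Incubations ran 30 min at room temperature, with 10 ug/mL donor/acceptor beads.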
# Sfp inh – Sfp phosphopantetheinyl transferase inhibition | Q9F4F7 | Biochemical Sfp PPTase activity, qHTS | Potency, µM, most hits filed as inhibitors | 310,000 compounds, 3.5% hits | AID 1490;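 note: the enzyme is Sfp with the accession as filed and its product quenches rhodamine fluorescence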
#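 Sfp 15 nM + cpd, 15 min RT; start w/ rhodamine-CoA 5 uM, BHQ-2-YbbR 12.5 uM (final); 50 mM Hepes pH 7.6, 10 mM MgCl2, 0.01% NP-40, 0.01% BSA; read 525/598 nm at 0 and 30 min.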
# G9a inh – blocks human histone lysine methyltransferase G9a | Q96KQ7 | G9a H3K9 monomethylation, AlphaScreen, 2 h | Potency, µM (titrated, usually from 102 µM), most hits filed as inhibitors | 350,000 compounds, 8.8% hits | AID 504332; note: nearly all actives have a fitted effect of over 75% in size
#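 Enzyme 20 nM + cpd, 15 min RT; add b-H3K9 pep 500 nM / SAM 20 uM; 2 h RT; anti-H3K9me1 Ab 0.5 ug/mL + SA donor / anti-rabbit acceptor beads 20 ug/mL each, 10 min; AlphaScreen read.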
# Hits are given with their value; 0 = inactive; ? = inconclusive; - = no result shown; [ ] = dose if it differs, or a comment. Calls come from the whole dose curve; as a rule, active = well fitted curve in the direction sought with a large enough effect; inconclusive = small, poorly fitted or top-dose-only effect, or another doubt; inactive = no such curve, though single readings can be large; an effect the other way counts as inactive or inconclusive.
SMILES,BAZ2B block,JMJD2A Tudor inh,L3MBTL1 inh,HP1b binding inh,Sfp inh,G9a inh
CCCN1C(=O)/C(=C/c2ccccc2OCc2ccc(C(=O)O)cc2)NC1=S,0,0,-,0,0,?
CCCOc1ccc(/C(O)=C2/C(=O)C(=O)N(CCCn3ccnc3)C2c2ccc(C)o2)cc1 (stereo not given),0,0,-,0,0,?
C=CCSSSCC=C,-,-,-,-,40µM,0[2.33 µM]
S=C(NCCc1ccccc1)Nc1ncccn1,-,0,-,0,-,-
CSc1nsc(/C=C/Nc2ccc(F)cc2F)c1C#N,?,?,?,0,0,32µM
CCCCn1c(N)c(N(CCOC)C(=O)COC(=O)c2ccccc2OCC)c(=O)[nH]c1=O,0,0,-,0,0,0
COc1ccc(NC(=O)C/C(C)=N/NC(=O)C(=O)NC2CCCCC2)c(OC)c1,0,0,-,0,0,16µM
COc1cc(CN2CCN(c3cccc(C)c3C)CC2)cc(Br)c1O,?,2µM,0,?,0,?
CN(C)CC(=O)Nc1cc(C(F)(F)F)ccc1Cl,0,0,0,0,0,0
CCC1(c2ccccc2)NC(=O)N(CC(=O)NNC(=O)c2ccc(F)cc2)C1=O (stereo not given),0,0,0,0,-,6.3µM
COc1cc(OC)c2c(-c3ccccc3)cc(=O)oc2c1C(CCN1CCCCC1)c1ccc(N(C)C)cc1 (stereo not given),16µM,11µM,-,?,?,?
CC(=O)Nc1ccc(S(=O)(=O)N2CCC(N3CCCCCC3)CC2)cc1,0,20µM,0,?,0,40µM
O=C1c2ccccc2C(=O)N1c1ccccc1O,-,0,-,-,-,-
N#CC1=C(N)OC2=C(C(=O)CC(c3ccccc3)C2)C1c1ccc2c(c1)OCO2 (stereo not given),?,0,0,0,0,?
Cc1ccc(C(=O)NCc2ccc(F)cc2)cc1NC(=O)c1nsc2ccccc12,0,0,-,0,-,0
O=C(NCCC(=O)N1CCN(c2ccc(F)cc2)CC1)c1ccco1,0,0,0,0,-,50µM
COc1cccc(OCCCCN2CCCCC2)c1,?,8.9µM,0,0,0,?
O=C(Cn1nc(-c2cccc([N+](=O)[O-])c2)c2ccccc2c1=O)NCC1CCCO1 (stereo not given),0,0,0,0,0,0
Cc1ccc(-n2nc(C)c3c(C(=O)NCc4ccccc4)cc(C4CC4)nc32)cc1,0,0,-,0,-,0
COC(=O)c1ccc(NS(=O)(=O)c2ccc(-c3cc(C)no3)s2)cc1,0,0,-,0,0,0
Cc1ccc(-c2cc(-c3ccccc3)c(C#N)c(SCC(O)CS(=O)(=O)Cc3ccccc3)n2)cc1 (stereo not given),0,0,-,0,-,?
CCCCOC(=O)c1ccc(Nc2nc3ccc(C)cc3n3cnnc23)cc1,0,0,-,0,-,0
Cc1ccc(N2C(=O)CSC23C(=O)N(CC(=O)Nc2ccccc2F)c2ccccc23)cc1C (stereo not given),0,0,-,0,-,0
Cc1cccc(NC(=O)COC(=O)c2cccs2)c1C,0,0,-,0,0,0
NCCCCCCNc1nc2c(N)ncnc2n1[C@@H]1O[C@@H]2COP(=O)(O)O[C@H]2[C@H]1O,-,-,-,-,0,-
SMILES,BAZ2B block,JMJD2A Tudor inh,L3MBTL1 inh,HP1b binding inh,Sfp inh,G9a inh
Cc1ccc(C(=O)N2CCN(c3cccc(C)c3C)CC2)o1,0,0,-,0,0,70.8µM
O=C(NC1CCS(=O)(=O)C1)c1ccc2c(c1)OCO2 (stereo not given),0,0,0,0,-,0
CCN(CC)S(=O)(=O)c1ccc(NN=C2CCN(C(C)C)CC2)c([N+](=O)[O-])c1,?,?,?,0,0,44.7µM
CC1=NN(c2ccc(S(=O)(=O)O)cc2C)C(=O)C1,56µM,50µM,0,0,0,25µM
O=S(=O)(c1ccc(OC(F)(F)F)cc1)N1CCN(c2nc(-c3cccs3)nc3ccccc23)CC1,-,0,-,0,-,-
CN(CC(=O)Nc1ccc(F)c(F)c1F)C(=O)CCCc1nc2ccccc2c(=O)[nH]1,0,0,0,0,-,0[12.7 µM]
CC1=Nc2cc([N+](=O)[O-])ccc2NC(C)(C)C1,?,?,0,0,?,32µM
COc1ccc(C2C3=C(N=C4SCC(=O)N42)c2ccccc2CC3)cc1OC (stereo not given),0,?,0,0,?,39.8µM
COCC(C)n1c(C)cc(C(=O)COC(=O)c2c(C)nn(-c3ccccc3)c2C)c1C (stereo not given),?,?,0,?,0,50.1µM
Cc1ccc(NCC(=O)N/N=C/c2cccn2C)cc1,39.8µM,?,0,0,0,-
OCCN=c1cc(-c2ccccc2)oc2ccc(Cl)cc12,?,0,0,0,89µM,0[0.501 µM]
CCc1c(-c2n[nH]c(=S)n2Cc2ccccc2)csc1C,0,?,0,0,0,2µM
COc1ccccc1-c1nccc(NCc2cccs2)n1,-,-,-,-,79.4µM,0[0.501 µM]
Cc1cccc(N2CCN(C(=O)c3ccc(CNc4c(N5CCC(C)CC5)c(=O)c4=O)cc3)CC2C)c1 (stereo not given),?,0,-,0,0,0
Cc1ccc(NC(=O)c2nc(S(C)(=O)=O)ncc2N(Cc2ccco2)Cc2ccco2)cc1,0,0,-,0,-,0
CC(=O)NC(NC(=S)Nc1ccc(S(N)(=O)=O)cc1)C(Cl)(Cl)Cl (stereo not given),0,0,0,0,0,44.7µM
Cc1nn(-c2ccccc2)c(N)c1Sc1cccc([N+](=O)[O-])c1,?,56µM,0,0,0,?
Cc1c(C(=O)N/N=C/c2ccc(O)cc2)sc(=S)n1C,0,0,0,0,0,0
Cc1nnc(C)c2c(C)n(-c3ccc(Cl)c(N)c3)c(C)c12,0,?,-,0,0,56µM
NCCNc1cccc2ccccc12,-,-,-,-,71µM,?
CCCCC1=CC2=C(c3ccco3)C(=O)C(C)(OC(=O)c3ccc(Cl)nc3)C(=O)C2=CO1 (stereo not given),-,-,-,-,0,-
COc1ccccc1-n1cnc2cc(NCc3cccs3)ccc21,45µM,45µM,-,?,0,?
CCOC(=O)c1c(S(=O)(=O)NCCc2ccco2)c(C)n(C)c1C,0,0,-,0,0,0
COCCSc1nnc(NS(=O)(=O)c2ccccc2)s1,?,0,0,0,0,28.2µM
Cc1nn(-c2ccccc2)c(=S)n1-c1ccccc1,0,0,-,0,0,0[12.7 µM]
SMILES,BAZ2B block,JMJD2A Tudor inh,L3MBTL1 inh,HP1b binding inh,Sfp inh,G9a inh
COc1ccc(NC(=O)NC2COc3ccccc3C2)c(OC)c1 (stereo not given),0,0,-,0,-,0
COc1ccc(/C=C2\CN(Cc3ccccc3)C/C(=C\c3ccc(OC)c(O)c3)C2=O)cc1O,40µM,?,-,?,0,45µM
Cc1cc(-c2n[nH]c(=S)n2-c2ccc(F)cc2)nn1C,0,25.1µM,0,0,0,?
Cc1ccc(NC(=O)CSc2nnc(-c3cccs3)o2)cc1S(=O)(=O)N(C)C,0,-,0,-,0,0
COc1ccc(NC(=S)N(CCCN2CCOCC2)Cc2ccccn2)cc1,0,0,-,0,0,?
O=C(Nc1nnc(CCN2CCOCC2)s1)c1ccccc1,0,0,-,0,?,45µM

# Source: PubChem BioAssay
